Screen size: about 370,000 compounds; about 5,400 (1.5%) were called active. This is one part of a sample in which actives are shown more often than they occur.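 How the source made its calls: active means activation above the mean of all tested compounds plus 3 SD (cut at about 5.5% in these data); inactive means the rest.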
Test system: DAF-12 nuclear receptor (Haemonchus contortus)
Experiment: H. contortus DAF-12 nuclear receptor activators, primary screen, cell-based, luminescence, HEK293, lit1-tk-luc reporter (AID 652067);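 further: 100% = response to 3 µM Δ7-dafachronic acid high control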
Conditions: HEK293 hcDAF-12 lit1-tk-luc reporter, at 6.8 µM, active compounds read high

Row | SMILES | activation
1 | COc1ccc2c(c1)NP(=S)(c1ccccc1)N2 (stereo not given) | 13.1% (active)
2 | COc1ccc(C(=O)CC2C(=O)N(C)C(=O)N(C)C2=O)cc1 | 0.97% (inactive)
3 | CN1CCN(/N=C/c2c[nH]c3ccccc23)CC1 | 1.53% (inactive)
4 | CCC/C(=N\O)c1c[nH]c2ccccc12 | 6.34% (active)
5 | CCCCn1c(=O)c(C(=O)Nc2ccccc2Cl)c(O)c2ccccc21 | 5.68% (active)
6 | COc1ccc(C(=O)C2CN(C)CC2C(=O)c2ccc(OC)cc2)cc1 (stereo not given) | 8.46% (active)
7 | CN(C)CC1CCCCC1OC(=O)c1ccc(Cl)c(Cl)c1 (stereo not given) | 0.25% (inactive)
8 | COc1ccc(-c2nc(CS(=O)CC(=O)N3CCC4(CC3)OCCO4)c(C)o2)cc1 (stereo not given) | -0.05% (inactive)
9 | CCCCCn1c(=O)c(C(=O)NCc2ccccc2)c(O)c2ccccc21 | -0.29% (inactive)
10 | Cc1ccccc1CCC[C@@H](CC1CCCCC1)CN(C)C(=O)Oc1ccccc1 | 4.88% (inactive)
11 | CCCCCn1c(=O)c(C(=O)Nc2c(C)n(C)n(-c3ccccc3)c2=O)c(O)c2ccccc21 | -0.09% (inactive)
12 | CCOc1ccc(C2SCC(=O)Nc3c2c(C)nn3C2CCOC(C)(C)C2)cc1 (stereo not given) | -2.48% (inactive)
13 | Cc1cc(C)c2c(c1)NP(=S)(c1ccccc1)N2 (stereo not given) | 4.47% (inactive)
14 | CO[C@H]([C@H](C)/C=C/N(C)C=O)[C@@H](C)C(=O)CC[C@H](C)[C@H](O)[C@H](C)[C@H]1OC(=O)/C=C/C(C)=C/[C@H](O)[C@H](OC)C[C@@H]2C=CC[C@@H](C[C@H](OC)[C@@]3(CO3)[C@@H](OC)C[C@@H](OC)[C@@H]1C)O2 | 0.14% (inactive)
15 | Cc1ccc(C2CN(C)CC2C(=O)c2ccc(F)cc2)cc1 (stereo not given) | 0.06% (inactive)
16 | CN(c1ccccc1)c1ccc([N+](=O)[O-])c2nonc12 | -1.36% (inactive)
17 | O=C(CCN1CCCCC1)NCC(=O)Nc1ccc(Br)cc1C(=O)c1ccccc1 | -0.6% (inactive)
18 | CNP1(NC)=Nc2nn(-c3ccccc3)c(N)c2C(c2ccccc2)=N1 | -1.95% (inactive)
19 | CS(=O)(=O)N1CCC2CCNC2C1 (stereo not given) | -0.6% (inactive)
20 | COP(=O)(Sc1ccccc1)C(Cc1ccccc1)NC(=O)OCc1ccccc1 (stereo not given) | -1.13% (inactive)

Source: PubChem BioAssay AID652067 (The Scripps Research Institute Molecular Screening Center, 2013)
